Pf Dd2 growth: blocks in vitro growth of P. falciparum Dd2. P. falciparum Dd2 growth, SYBR Green, 72 h. Potency, µM (doses to about 28.9 µM), for the others: at the highest dose activity, negative = inhibition, hits mostly inhibitors. 120,000 tested, 4.3% active; active = well fitted inhibition curve with a large enough effect;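 note: plate controls were DMSO vehicle for no effect and reference drug for full effect; nearly all actives have a fitted effect of over 65% in size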
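Infected erythrocytes (Dd2, 0.3% parasitemia, 2.5% hematocrit final) are added to compound in RPMI-1640/Albumax II medium, grown 72 h at 37C in low oxygen, then lysed with saponin/Triton-X containing SYBR Green and read by fluorescence.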
The depositor's hits bear a star; i = inactive; [ ] = another dose, or the depositor's remark. The full list was thinned out, with hits kept by preference. Potency is the fitted concentration of half-maximal effect.

SMILES	Pf Dd2 growth
CCCn1cc(S(=O)(=O)c2ccc(OCC)cc2)c(=O)c2cc(C)ccc21	-13%
Cc1ccoc1C(=O)N1C[C@@H](COc2ccccc2)[C@H](C(N)=O)C1	-22%
Cc1cc(C[C@@H]2COC[C@@H]2NC(=O)c2cnc(Nc3ccccc3)nc2)on1	-7%
COc1ccccc1CNC(=O)[C@H]1CCC[C@H]1NC(=O)c1ccncc1	14%
COc1ccc(NC(=O)CC2C(=O)N(c3ccc(OC)cc3)C(=O)N2C2CCCCC2)cc1 (stereo not given)	i
COc1ccc(CNC(=O)[C@@H]2C[C@@H](c3ccc(F)cc3)N(Cc3ccccc3)C2)cc1OC	i
CN(C)c1cccc(C(=O)N2CCC(n3cc(-c4nc(-c5ccccc5)no4)nn3)CC2)c1	-17%
Cc1ccc(C(=O)N[C@H]2CO[C@H]3[C@@H]2OC[C@H]3OC(=O)Nc2ccccc2)cc1	-4%[44.1 µM]
COc1ccc(-c2cc3ccc(O)c(CN4CCCC4)c3oc2=O)cc1	5.6µM*
CC(=O)N1CCC(Cc2ccc(C(=O)N(C)C)cc2)CC1	-11%
CS(=O)(=O)N1CCC2(CC1)CN(Cc1ccc(O)cc1)Cc1ccccc1O2	5%
COc1ccccc1Oc1ncccc1CNC(=O)c1cccnc1C	-5%
NC(=O)C1CCN(c2cc(-c3noc([C@@H]4CCCN4Cc4ccccc4F)n3)ccn2)CC1	i
Cc1noc([C@@H](C)NS(=O)(=O)c2ccc(Cl)cc2)c1C(=O)O	22%[44.1 µM]
Cc1cc(C)cc(NC(=S)N[C@H]2CO[C@H]3[C@@H]2OC[C@@H]3n2nnnc2Oc2cccc(N(C)C)c2)c1	-6%
Cc1ccc(C(=O)N2CCC3(C2)C(=O)Nc2ccccc23)cc1 (stereo not given)	-10%
Cc1cccc(N2CCN(C(=O)c3cc4c(=O)n(C)c5ccccc5c4s3)CC2C)c1 (stereo not given)	5%
O=C(Cn1cccc1-c1nc(-c2ccccc2)no1)NCc1ccc(F)cc1Cl	i
COc1cc(=O)n2c(c1C(=O)NCc1ccc(F)cc1)CCCC2	14%
COc1cc(C2CC(=O)c3c([nH]c(C(=O)OC4CCCC4)c3C)C2)cc(OC)c1OC (stereo not given)	5.6µM*
COCC1CCN(Cc2cc3ccc(OC)cc3nc2-c2cccc(C)c2)C1 (stereo not given)	11µM*
O=C(Nc1cc(F)ccc1F)N1CCCC(Cn2c(C3CC3)nc3cccnc32)C1 (stereo not given)	-3%
Cc1ccc(C(=O)NC2(C(F)(F)F)N=C(c3ccccc3)N(Cc3ccccc3)C2=O)cc1 (stereo not given)	i
Cc1ccn2c(Nc3ccccc3C)c(-c3ccccn3)nc2c1	3.2µM*
COC1C(=O)N(c2cccc(F)c2)C12CCN(C(=O)C(C)C)CC2 (stereo not given)	-11%
SMILES	Pf Dd2 growth
O=C1CCN(S(=O)(=O)c2ccccc2)CCCN(Cc2ccccn2)CCN1	i
O=C(CCC[C@H]1NC[C@@H]2C[C@H]1CN(Cc1ccccc1)C2)NCCN1CCCCC1	-24%
CC1(C)[C@H](Cc2cc(CC3CCCCC3)on2)C[C@@H]1NC(=O)c1ccco1	5µM*
COc1ccc(S(=O)(=O)N2C[C@@H]3C[C@H](C2)c2c(NC(=O)c4cncnc4)ccc(=O)n2C3)cc1	-9%
O=C1CCN(C(=O)CC2CCCCC2)CCCOCCN1	8%
O=C(NC1CCCCCC1)c1ccc2c(c1)sc1nc(-c3ccccc3)cn12	10µM*
CCCCNC(=O)c1ccc2c(c1)N(CC)C(=O)c1ccccc1S2	1%
O=C(CN1CCCCCC1)N1CC(Oc2ccccc2-c2nc(C3CC3)no2)C1	11µM*
CC(=O)N1CC2(CCN(CCc3ccccn3)CC2)CC1C(=O)O (stereo not given)	4%
COc1cccc(CN2CC[C@H](c3nc4ccccc4[nH]3)C2)c1	-21%[44.1 µM]
CN(C)S(=O)(=O)N1C[C@H]2OC(=O)N(CCc3cccc(Cl)c3)[C@H]2C1	5%
CCN1CCN(C(=O)c2cnn(-c3ccc(F)cc3F)c2C2CCN(C(=O)OC(C)(C)C)CC2)CC1	-6%
CCCSC1=NC2(CCN(C(=O)NC3CCCCC3)CC2)N=C1c1ccc(OC)cc1	11µM*
CCC(=O)Nc1ccc(C2(C(=O)N3CCN(c4ccccc4F)CC3)CCC2)cc1	-10%
COc1ccc(OC)c(NC(=O)C2CCN(C(=O)N3CC4CC(C3)[C@H]3CCCC(=O)N3C4)CC2)c1 (stereo not given in full)	-24%
O=C1Nc2c(c(=O)[nH]c(=O)n2-c2ccc(F)cc2)C1(NS(=O)(=O)c1ccc(Cl)cc1)C(F)(F)F (stereo not given)	37%
Cc1ccc(NC(=O)C2CCCN(c3ncnc4onc(-c5ccc(F)cc5)c34)C2)c(Cl)c1 (stereo not given)	-11%
Cc1ccc(NC(=O)NC[C@H]2O[C@@H](CC(=O)NCCN(C)C)[C@H](O)[C@@H]2O)cc1	-19%[44.1 µM]
C[C@@H]1C(=O)O[C@H]2[C@H]1CC[C@@]1(C)Cc3sc(NC(=O)NC4CCCCC4)nc3[C@@H](C)[C@H]21	11µM*
COc1ccc(Cn2c(SCc3ccc(C(=O)NCc4cccs4)cc3)nc3ccncc32)cc1	7.9µM*
Cc1ccc(C)c(C(=O)N2CCC3(CC2)N=C(c2ccccc2)NO3)c1	i

Source: PubChem BioAssay
